Assay results from the supplement of paper PMC10849652.
Targets with a hit are over-represented here; the source holds about 8,800 in all. About 0.5% of all pairs of compound and target were hits.

What was measured:
Experiment in all cases: log2 fold change, soluble protein after heating vs DMSO (PISA); higher = thermal stabilisation; K562 lysate, 10 uM; active = over 0.2 and 3.5 SD of the protein, either way, in both replicates (recomputed)
erlotinib = compound: C#Cc1cccc(Nc2ncnc3cc(OCCOC)c(OCCOC)cc23)c1 [erlotinib]
In short: (§1)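 Following dounce homogenisation of K562 pellets in PBS pH 7.4 with 1 mM MgCl2, crude extract at 1 mg/mL protein was incubated for 30 min with 10 μM compound. Aliquots were then heated for 3 min over 48°C-58°C and pooled, NP-40 was added to 0.5% at 4°C, and soluble protein was recovered as the supernatant at 21,000xg for 90 min. Channel-sum-equalised TMTpro 16plex LC-MS/MS quantified this protein. Each value, from duplicates, is a log-two fold change in thermal stability relative to solvent controls.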

[1] = compound: C/C(=N\NC(=O)C1=CC(=CC=C1)S(=O)(=O)N2CCOCC2)/C3=C(C=CC(=C3)Cl)O
In short: as §1

[2] = compound: C1=CC(=CC=C1C2=NC3=C(N2)C=C(C=C3)C(=O)N)OC4=CC=C(C=C4)Cl
In short: as §1

[3] = compound: C1=CC2=C(C=CC(=C2)/C=C\3/C(=O)NC(=NCC4=CC=CS4)S3)N=C1
In short: as §1

[4] = compound: C1=CC2=NC=CN=C2C=C1/C=C/3\C(=O)NC(=O)S3
In short: as §1

[5] = compound: C1=CC=C(C=C1)C2=NC(=C(N2)C3=CC=NC=C3)C4=CC(=C(C=C4)Cl)O
In short: as §1

[6] = compound: C1=CC=C2C(=C1)C3=NNC4=CC=CC(=C43)C2=O
In short: as §1

[7] = compound: C1CCN(C1)C(=O)NC2=CC=CC(=C2)NC3=NC=C(C(=N3)NCCC4=CN=CN4)Br
In short: as §1

[8] = compound: C1CN(CCC1(CC2=CC=C(C=C2)Cl)N)C3=NC=NC4=C3C=CN4
In short: as §1

IRAK-1-4 Inhibitor I = compound: C1COCCN1CCN2C3=CC=CC=C3N=C2NC(=O)C4=CC(=CC=C4)[N+](=O)[O-] [IRAK-1-4 Inhibitor I]
In short: as §1

ibrutinib = compound: C=CC(=O)N1CCC[C@@H](n2nc(-c3ccc(Oc4ccccc4)cc3)c3c(N)ncnc32)C1 [ibrutinib]
In short: as §1

[9] = compound: CC(=O)c1cnc2ccc(-c3cc(Cl)c(O)c(Cl)c3)nc2c1N[C@H]1CC[C@H](CN(C)C)CC1
In short: as §1

ralimetinib = compound: CC(C)(C)Cn1c(N)nc2ccc(-c3[nH]c(C(C)(C)C)nc3-c3ccc(F)cc3)nc21 [ralimetinib]
In short: as §1

[10] = compound: CC(C)(O)CC(=O)NCCn1ccc2ncnc(Nc3ccc(Oc4cccc(C(F)(F)F)c4)c(Cl)c3)c21
In short: as §1

[11] = compound: CC(C)C1=C2N=C(C=C(N2N=C1)NCC3=CC=CC=C3)NCCCCCCN
In short: as §1

[12] = compound: CC1=C(C(CC(=O)N1)C2=CC=C(C=C2)C(F)(F)F)C(=O)NC3=C(C=C4C(=C3)C=NN4)F
In short: as §1

[13] = compound: CC1=C(C2=C(C=C1)C(=O)C3=CC=CC=C3N2CCCN)C
In short: as §1

[14] = compound: CC1=C(C=C(C=C1)NC(=O)C2=CC(=CC=C2)C(C)(C)C#N)NC3=CC4=C(C=C3)N=CN(C4=O)C
In short: as §1

[15] = compound: CC1=C(C=C(C=C1)NC(=O)C2=CC(=CC=C2)N(C)C)NC(=O)C3=CC=C(C=C3)O
In short: as §1

[16] = compound: CC1=CC=C(C=C1)SC2=C3C=C(SC3=CN=C2)C(=O)N
In short: as §1

Measured: log2 fold change

HMGCL (UniProt P35914)
Chain of UniProt P35914 (P35914 whole entry, looked up): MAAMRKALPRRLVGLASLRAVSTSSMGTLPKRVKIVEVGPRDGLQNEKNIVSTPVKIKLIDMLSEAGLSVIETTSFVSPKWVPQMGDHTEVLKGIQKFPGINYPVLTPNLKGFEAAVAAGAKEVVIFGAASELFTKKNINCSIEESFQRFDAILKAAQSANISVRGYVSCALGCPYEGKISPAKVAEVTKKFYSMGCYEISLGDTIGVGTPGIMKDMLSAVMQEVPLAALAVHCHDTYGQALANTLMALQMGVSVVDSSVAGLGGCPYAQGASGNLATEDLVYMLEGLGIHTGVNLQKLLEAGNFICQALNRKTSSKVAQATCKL
inactive: erlotinib 0.002 | [1] -0.089 | [2] 0.032 | [3] -0.016 | [4] -0.047 | [5] -0.005 | [6] -0.035 | [7] 0.005 | [8] 0.008 | IRAK-1-4 Inhibitor I 0.024 | ibrutinib 0.037 | [9] 0.008 | ralimetinib 0.026 | [10] -0.016 | [11] -0.018 | [12] 0.001 | [13] -0.019 | [14] -0.009 | [15] 0.022 | [16] -0.014

HS1BP3 (UniProt Q53T59)
Chain of UniProt Q53T59 (Q53T59 whole entry, looked up): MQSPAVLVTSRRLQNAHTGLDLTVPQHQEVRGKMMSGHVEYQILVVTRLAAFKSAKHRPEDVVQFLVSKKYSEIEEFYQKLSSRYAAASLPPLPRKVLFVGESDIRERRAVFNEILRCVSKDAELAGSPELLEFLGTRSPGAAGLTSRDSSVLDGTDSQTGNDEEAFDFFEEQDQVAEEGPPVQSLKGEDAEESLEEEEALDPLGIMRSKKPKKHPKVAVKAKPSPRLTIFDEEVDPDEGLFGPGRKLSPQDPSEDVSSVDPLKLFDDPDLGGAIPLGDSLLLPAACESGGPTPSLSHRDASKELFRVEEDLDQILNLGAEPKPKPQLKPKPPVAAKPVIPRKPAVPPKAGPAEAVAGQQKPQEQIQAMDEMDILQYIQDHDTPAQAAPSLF
inactive: erlotinib -0.019 | [1] -0.04 | [2] 0.007 | [3] -0.013 | [4] -0.027 | [5] -0.031 | [6] 0.029 | [7] -0.022 | [8] 0.01 | IRAK-1-4 Inhibitor I 0.01 | ibrutinib -0.01 | [9] 0.001 | ralimetinib 0.017 | [10] 0 | [11] -0.013 | [12] 0.005 | [13] 0.056 | [14] 0.016 | [15] -0.005 | [16] -0.013

HADHA (UniProt P40939)
inactive: erlotinib -0.08 | [1] 0.042 | [3] 0.014 | [4] -0.087 | [5] -0.003 | [6] 0.026 | [7] -0.067 | [8] 0.04 | IRAK-1-4 Inhibitor I 0.031 | ibrutinib 0.078 | [9] -0.057 | ralimetinib 0.012 | [10] 0.05 | [11] -0.042 | [12] -0.031 | [13] -0.01 | [14] 0.055 | [15] -0.033 | [16] 0.077
active: [2] 0.387

GTF3C5 isoform 3 (UniProt Q9Y5Q8)
inactive: erlotinib -0.002 | [1] -0.042 | [2] -0.01 | [3] 0.007 | [4] -0.024 | [5] -0.019 | [6] -0.03 | [7] 0.072 | [8] 0.019 | IRAK-1-4 Inhibitor I -0.015 | ibrutinib 0.029 | [9] 0.034 | ralimetinib 0.009 | [10] 0.005 | [11] -0.016 | [12] 0.025 | [13] -0.007 | [14] 0.015 | [15] 0.003 | [16] 0.008

ICAM2 (UniProt P13598)
Chain of UniProt P13598 (P13598 whole entry, looked up): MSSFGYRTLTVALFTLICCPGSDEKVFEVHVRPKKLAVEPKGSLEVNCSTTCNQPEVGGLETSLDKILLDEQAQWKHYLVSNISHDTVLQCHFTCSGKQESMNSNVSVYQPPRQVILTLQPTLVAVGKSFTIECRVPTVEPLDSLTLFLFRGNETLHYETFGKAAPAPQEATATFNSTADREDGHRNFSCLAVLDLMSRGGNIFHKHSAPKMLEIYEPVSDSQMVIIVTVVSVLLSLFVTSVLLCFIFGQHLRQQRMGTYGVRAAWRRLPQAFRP
inactive: erlotinib 0.004 | [1] -0.022 | [2] 0.023 | [3] -0.029 | [4] -0.01 | [5] -0.011 | [6] 0.021 | [7] 0.032 | [8] 0.005 | IRAK-1-4 Inhibitor I 0.061 | ibrutinib 0.058 | [9] 0.043 | ralimetinib 0.001 | [10] -0.019 | [11] -0.016 | [12] 0.005 | [13] 0.012 | [14] 0.023 | [15] -0.028 | [16] -0.028

HMGN4 (UniProt O00479)
inactive: erlotinib 0.015 | [1] 0.238 | [2] 0.063 | [3] -0.056 | [4] 0.017 | [5] 0.048 | [6] 0.293 | [7] 0.201 | [8] -0.044 | IRAK-1-4 Inhibitor I -0.046 | ibrutinib -0.067 | [9] 0.051 | ralimetinib -0.249 | [10] 0 | [11] -0.097 | [12] -0.011 | [13] 0.016 | [14] -0.014 | [15] -0.077 | [16] 0.022

ITPKA (UniProt P23677)
Chain of UniProt P23677 (P23677 whole entry, looked up): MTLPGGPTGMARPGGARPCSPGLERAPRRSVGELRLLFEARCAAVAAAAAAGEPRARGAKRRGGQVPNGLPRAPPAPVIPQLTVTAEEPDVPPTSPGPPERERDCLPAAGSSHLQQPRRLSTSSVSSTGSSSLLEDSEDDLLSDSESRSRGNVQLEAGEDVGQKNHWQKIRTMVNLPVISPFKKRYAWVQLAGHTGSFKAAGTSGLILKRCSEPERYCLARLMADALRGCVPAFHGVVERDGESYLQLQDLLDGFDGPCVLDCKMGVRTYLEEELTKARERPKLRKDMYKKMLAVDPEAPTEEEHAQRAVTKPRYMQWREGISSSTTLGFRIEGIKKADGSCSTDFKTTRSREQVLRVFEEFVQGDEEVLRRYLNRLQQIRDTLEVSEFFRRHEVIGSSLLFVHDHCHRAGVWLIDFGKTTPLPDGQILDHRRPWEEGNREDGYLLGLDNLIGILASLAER
inactive: erlotinib 0.021 | [1] -0.042 | [2] 0.041 | [3] 0.043 | [4] 0.006 | [5] 0.046 | [6] 0.006 | [7] -0.07 | [8] 0.011 | IRAK-1-4 Inhibitor I -0.013 | ibrutinib 0.043 | [9] -0.009 | ralimetinib 0.007 | [10] -0.044 | [11] 0.011 | [12] 0.023 | [13] 0.002 | [14] -0.012 | [15] 0.022 | [16] 0.026

HLCS (UniProt P50747)
inactive: erlotinib 0.019 | [1] -0.071 | [2] 0.013 | [3] 0.03 | [4] -0.017 | [5] -0.004 | [6] -0.019 | [7] 0.008 | [8] -0.034 | IRAK-1-4 Inhibitor I -0.008 | ibrutinib 0.012 | [9] 0.023 | ralimetinib -0.005 | [10] -0.019 | [11] -0.025 | [12] 0.018 | [13] -0.015 | [14] 0.029 | [15] 0.057 | [16] -0.032

IARS (UniProt P41252)
inactive: erlotinib 0.022 | [1] 0.061 | [2] -0.011 | [3] 0.013 | [4] 0.02 | [5] 0.006 | [6] -0.035 | [7] 0.006 | [8] 0.01 | IRAK-1-4 Inhibitor I -0.006 | ibrutinib -0.015 | [9] -0.001 | ralimetinib 0.037 | [10] 0.035 | [11] 0.029 | [12] -0.016 | [13] 0.012 | [14] -0.04 | [15] 0.05 | [16] 0.029

ILRUN (UniProt Q9H6K1)
Chain of UniProt Q9H6K1 (Q9H6K1 whole entry, looked up): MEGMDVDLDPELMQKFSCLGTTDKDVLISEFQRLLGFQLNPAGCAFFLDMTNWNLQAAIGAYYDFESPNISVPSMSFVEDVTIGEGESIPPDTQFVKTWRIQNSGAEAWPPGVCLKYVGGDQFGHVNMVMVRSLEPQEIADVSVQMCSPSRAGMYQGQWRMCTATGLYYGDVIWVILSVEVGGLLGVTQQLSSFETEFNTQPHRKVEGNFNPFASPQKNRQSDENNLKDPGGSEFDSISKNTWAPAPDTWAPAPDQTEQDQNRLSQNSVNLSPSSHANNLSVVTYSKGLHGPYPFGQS
inactive: erlotinib -0.004 | [1] 0.056 | [2] 0.004 | [3] -0.018 | [4] 0.016 | [5] 0.018 | [6] 0.011 | [7] 0.006 | [8] 0.033 | IRAK-1-4 Inhibitor I 0.02 | ibrutinib -0.002 | [9] -0.011 | ralimetinib 0.001 | [10] -0.019 | [11] 0.007 | [12] 0.035 | [13] -0.03 | [14] 0.009 | [15] 0.018 | [16] 0.02

ISCA1 isoform 2 (UniProt Q9BUE6)
Chain of UniProt Q9BUE6 (Q9BUE6 whole entry, looked up): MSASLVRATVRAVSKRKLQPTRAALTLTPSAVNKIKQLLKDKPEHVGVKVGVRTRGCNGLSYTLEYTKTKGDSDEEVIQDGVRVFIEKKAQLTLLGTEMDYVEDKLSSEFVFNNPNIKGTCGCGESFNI
inactive: erlotinib -0.025 | [1] -0.036 | [2] 0.021 | [3] -0.007 | [4] -0.04 | [5] -0.033 | [6] -0.013 | [7] 0.003 | [8] -0.031 | IRAK-1-4 Inhibitor I 0.031 | ibrutinib 0.049 | [9] -0.001 | ralimetinib 0.04 | [10] -0.028 | [11] -0.069 | [12] -0.276 | [13] -0.006 | [14] 0.031 | [15] -0.029 | [16] -0.016

KCT2 (UniProt Q8NC54)
Chain of UniProt Q8NC54 (Q8NC54 whole entry, looked up): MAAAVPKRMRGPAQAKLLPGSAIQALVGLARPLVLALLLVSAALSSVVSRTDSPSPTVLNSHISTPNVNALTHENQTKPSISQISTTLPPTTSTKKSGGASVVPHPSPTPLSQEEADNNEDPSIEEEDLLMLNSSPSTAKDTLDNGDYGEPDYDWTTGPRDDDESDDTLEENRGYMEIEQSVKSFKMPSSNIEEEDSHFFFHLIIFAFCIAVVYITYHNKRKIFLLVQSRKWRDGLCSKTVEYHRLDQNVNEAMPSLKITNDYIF
inactive: erlotinib -0.05 | [1] 0.098 | [2] 0.041 | [3] 0.017 | [4] 0.055 | [5] 0 | [6] -0.026 | [7] 0.021 | [8] 0.01 | IRAK-1-4 Inhibitor I 0.031 | ibrutinib 0.025 | [9] 0.018 | ralimetinib 0.038 | [10] -0.076 | [11] -0.015 | [12] 0.008 | [13] -0.034 | [14] -0.025 | [15] 0.004 | [16] -0.024

HADHB (UniProt P55084)
Chain of UniProt P55084 (P55084 whole entry, looked up): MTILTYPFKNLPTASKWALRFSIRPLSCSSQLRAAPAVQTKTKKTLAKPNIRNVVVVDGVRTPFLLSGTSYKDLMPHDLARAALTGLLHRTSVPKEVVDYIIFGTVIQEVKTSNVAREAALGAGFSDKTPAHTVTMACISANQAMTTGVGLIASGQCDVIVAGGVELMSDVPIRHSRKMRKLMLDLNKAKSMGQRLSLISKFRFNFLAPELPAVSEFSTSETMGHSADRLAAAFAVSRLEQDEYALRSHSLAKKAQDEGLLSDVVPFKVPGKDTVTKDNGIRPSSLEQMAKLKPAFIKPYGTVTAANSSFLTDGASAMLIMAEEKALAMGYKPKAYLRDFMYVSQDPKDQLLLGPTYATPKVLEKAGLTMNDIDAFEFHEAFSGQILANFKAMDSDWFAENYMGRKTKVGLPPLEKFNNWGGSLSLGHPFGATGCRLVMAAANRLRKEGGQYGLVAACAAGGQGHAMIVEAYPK
inactive: erlotinib -0.108 | [1] -0.039 | [3] -0.036 | [4] -0.128 | [5] -0.029 | [6] 0.011 | [7] -0.066 | [8] 0.062 | IRAK-1-4 Inhibitor I 0.025 | ibrutinib 0.086 | [9] -0.05 | ralimetinib 0.002 | [10] 0.104 | [11] -0.024 | [12] -0.046 | [13] 0.028 | [14] 0.062 | [15] -0.03 | [16] 0.077
active: [2] 0.367

KCTD20 (UniProt Q7Z5Y7)
Chain of UniProt Q7Z5Y7 (Q7Z5Y7 whole entry, looked up): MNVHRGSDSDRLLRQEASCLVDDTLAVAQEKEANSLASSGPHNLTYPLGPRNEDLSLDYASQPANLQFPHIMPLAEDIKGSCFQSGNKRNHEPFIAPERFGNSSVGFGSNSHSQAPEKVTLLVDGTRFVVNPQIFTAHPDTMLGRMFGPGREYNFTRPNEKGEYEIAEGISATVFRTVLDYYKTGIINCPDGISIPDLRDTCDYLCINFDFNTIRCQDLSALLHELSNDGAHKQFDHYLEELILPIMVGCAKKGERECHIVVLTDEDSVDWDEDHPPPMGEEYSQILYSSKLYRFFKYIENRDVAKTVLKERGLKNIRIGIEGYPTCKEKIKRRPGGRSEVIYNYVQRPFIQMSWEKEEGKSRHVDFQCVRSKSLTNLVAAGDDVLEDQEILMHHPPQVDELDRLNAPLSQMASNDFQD
inactive: erlotinib 0.072 | [1] -0.145 | [2] -0.006 | [3] 0 | [4] 0.001 | [5] 0.063 | [6] 0.038 | [7] 0.081 | [8] 0.083 | IRAK-1-4 Inhibitor I 0.048 | ibrutinib 0.109 | [9] 0.071 | ralimetinib 0.099 | [10] -0.009 | [11] 0.044 | [12] 0.062 | [13] 0.034 | [14] -0.001 | [15] 0.105 | [16] -0.051

GRK2 (UniProt P25098)
Chain of UniProt P25098 (P25098 whole entry, looked up): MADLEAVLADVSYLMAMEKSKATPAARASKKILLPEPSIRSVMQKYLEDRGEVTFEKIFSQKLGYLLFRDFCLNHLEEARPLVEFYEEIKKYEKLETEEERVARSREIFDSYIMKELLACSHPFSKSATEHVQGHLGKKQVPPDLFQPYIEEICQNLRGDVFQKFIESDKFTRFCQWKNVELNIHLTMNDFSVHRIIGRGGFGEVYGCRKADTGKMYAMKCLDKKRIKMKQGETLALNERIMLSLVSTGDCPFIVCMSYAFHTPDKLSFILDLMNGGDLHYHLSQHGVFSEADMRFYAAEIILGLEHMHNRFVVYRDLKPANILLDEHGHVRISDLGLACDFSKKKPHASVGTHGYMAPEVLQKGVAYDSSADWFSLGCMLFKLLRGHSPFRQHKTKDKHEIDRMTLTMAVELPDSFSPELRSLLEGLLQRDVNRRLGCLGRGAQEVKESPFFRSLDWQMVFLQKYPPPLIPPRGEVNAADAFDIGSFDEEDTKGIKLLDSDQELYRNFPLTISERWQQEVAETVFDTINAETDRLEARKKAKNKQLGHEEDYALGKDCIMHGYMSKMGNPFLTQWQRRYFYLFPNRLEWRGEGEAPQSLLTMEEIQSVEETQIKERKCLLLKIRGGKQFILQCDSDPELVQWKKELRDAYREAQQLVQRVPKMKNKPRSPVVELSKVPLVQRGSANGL
inactive: erlotinib 0.023 | [1] 0.028 | [2] 0.015 | [3] 0.115 | [4] -0.005 | [5] -0.025 | [6] -0.098 | [7] -0.026 | IRAK-1-4 Inhibitor I -0.002 | ibrutinib 0.002 | [9] 0.011 | ralimetinib 0.006 | [10] 0.036 | [11] 0 | [12] 0.151 | [13] 0.014 | [14] -0.048 | [15] 0.007 | [16] -0.031
active: [8] 0.536

HACE1 (UniProt Q8IYU2)
Chain of UniProt Q8IYU2 (Q8IYU2 whole entry, looked up): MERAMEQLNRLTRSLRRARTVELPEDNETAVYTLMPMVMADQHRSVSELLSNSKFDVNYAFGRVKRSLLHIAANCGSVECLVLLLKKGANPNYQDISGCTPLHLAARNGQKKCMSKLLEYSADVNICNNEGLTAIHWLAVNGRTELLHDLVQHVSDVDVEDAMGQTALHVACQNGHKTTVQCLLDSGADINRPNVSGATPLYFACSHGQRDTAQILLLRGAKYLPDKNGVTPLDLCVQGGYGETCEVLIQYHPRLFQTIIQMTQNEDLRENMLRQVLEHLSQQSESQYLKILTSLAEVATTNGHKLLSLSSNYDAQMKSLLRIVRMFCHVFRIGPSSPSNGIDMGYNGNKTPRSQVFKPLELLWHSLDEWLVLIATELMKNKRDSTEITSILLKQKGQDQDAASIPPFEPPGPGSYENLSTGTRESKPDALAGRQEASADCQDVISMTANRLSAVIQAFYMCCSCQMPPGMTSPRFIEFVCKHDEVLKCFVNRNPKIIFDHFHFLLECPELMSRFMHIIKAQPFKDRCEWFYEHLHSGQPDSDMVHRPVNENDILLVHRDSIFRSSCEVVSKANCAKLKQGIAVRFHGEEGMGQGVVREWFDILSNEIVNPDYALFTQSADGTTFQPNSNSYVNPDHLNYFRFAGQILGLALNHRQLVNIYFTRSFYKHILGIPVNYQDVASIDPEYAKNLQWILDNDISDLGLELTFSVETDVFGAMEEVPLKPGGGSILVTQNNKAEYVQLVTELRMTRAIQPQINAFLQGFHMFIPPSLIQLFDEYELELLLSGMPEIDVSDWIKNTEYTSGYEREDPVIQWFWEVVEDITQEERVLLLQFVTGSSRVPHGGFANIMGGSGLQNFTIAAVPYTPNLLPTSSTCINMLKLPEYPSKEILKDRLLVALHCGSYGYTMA
inactive: erlotinib 0.033 | [1] 0.083 | [2] 0.106 | [3] -0.019 | [4] 0.017 | [5] -0.189 | [6] -0.174 | [7] -0.069 | [8] 0.055 | IRAK-1-4 Inhibitor I 0.032 | ibrutinib -0.034 | [9] -0.062 | ralimetinib 0 | [10] -0.056 | [11] 0.041 | [12] -0.042 | [13] -0.042 | [14] -0.07 | [15] 0.08 | [16] 0.01
